From PubChem BioAssay (EPA / NIEHS) come the findings set out here.

The nature of the experiment: CEETOX_H295R_ANDR: CeeTox H295R High-throughput Steroidogenesis Assay for Androstenedione (ANDR) (AID 2283436). The conditions noted are these: actives raise or lower the signal. The essentials: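 H295R human adrenal cells (passages ≤10) were exposed to test chemicals for 48 h; androstenedione in medium was MTBE-extracted and quantified by HPLC-MS/MS against a 7-point standard curve. Bidirectional fitting used DMSO as baseline.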

Calls of active or inactive are those of the source. The calls were made as follows: active = hit-call score of the fitted dose curve at least 0.9, where 1 is the maximum; inactive = score below 0.9.

As for `O=S1OC[C@@H]2[C@H](CO1)[C@]1(Cl)C(Cl)=C(Cl)[C@@]2(Cl)C1(Cl)Cl` (stereo partly specified), the concentration at half-maximal activity (AC50) (commonly the concentration giving half of the maximal activity seen) is 50 µM (active).
